Only some compounds are listed: those with a hit (about 3.4% of all), similar ones and a draw of the others.
FBW7 activator: human FBW7 E3 ligase activation, primary screen; AlphaScreen FBW7–phospho-cyclin E peptide binding, activator screen; Q969H0; normalized activity (activation), % at 26.1 µM; 650,000 tested, 0.13% active; AID 1259310; in the data active = normalized activity above about 1.9%;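 also: purified mutant Fbw7 with reduced substrate affinity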
MITF primary: human MITF inhibition, primary screen; O75030; AlphaScreen MITF homodimerization, bead proximity signal; inhibition, % at 2.6 µM; 650,000 tested, 0.91% active; in the data active = inhibition above about 50%
TEAD-YAP block: TEAD-YAP interaction inhibition; HEK-TIYL cells, TEAD-Gal4/YAP UAS-luciferase luminescence; inhibition, % at 9.12 µM; 640,000 tested, 1.4% active; AID 1259422; in the data active = inhibition above about 32%
GPR151 ag: activates the human receptor GPR151 | Q8TDV0 | PathHunter beta-arrestin GPR151 cells, luminescence | activation, % at 11.2 µM | 650,000 tested, 1% active; in the data active = activation above about 4.9%
Target sequence (Q8TDV0 whole entry, looked up): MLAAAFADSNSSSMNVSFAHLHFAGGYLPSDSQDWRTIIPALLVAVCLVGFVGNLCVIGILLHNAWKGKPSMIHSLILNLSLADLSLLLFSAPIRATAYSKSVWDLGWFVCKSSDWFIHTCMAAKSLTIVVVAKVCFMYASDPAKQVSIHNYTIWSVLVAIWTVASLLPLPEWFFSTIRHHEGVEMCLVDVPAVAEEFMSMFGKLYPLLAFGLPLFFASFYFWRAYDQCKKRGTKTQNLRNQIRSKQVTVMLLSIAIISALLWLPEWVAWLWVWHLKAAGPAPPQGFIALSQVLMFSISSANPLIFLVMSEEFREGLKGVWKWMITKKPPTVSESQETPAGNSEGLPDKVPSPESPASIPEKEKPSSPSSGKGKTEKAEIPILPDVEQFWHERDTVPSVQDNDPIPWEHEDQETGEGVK
GPR151 confirm: confirmation of human GPR151 activators; AID 1508609; activation, % at 11.2 µM; GPR151 PathHunter beta-arrestin cells, luminescence, 90 min; % of EA-reagent control over plate median; 6,700 tested, under 10 active; shares compounds with GPR151 ag;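 active = mean percent activation across replicates above the confirmation screen cutoff of 4.91%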
GPR119 ag: activates human GPR119 in a GPR151 counter-screen; 6,700 tested, 0.3% active; AID 1508611; activation, % at 11.2 µM; shares compounds with GPR151 ag; GPR119 PathHunter beta-arrestin cells, luminescence, 90 min; 0 = compound-well median, 100 = enzyme-acceptor control;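 active = mean percent activation in the counterscreen above 29.09%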;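 also: counterscreen on off-target GPR119 to flag nonselective hits from the GPR151 activator screen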
Each line names hits and unclear results; the compound was inactive in the other large screens (follow-up assays come after a bar, where shown); ! = not confirmed by another sample.

Cc1cc(NCc2cccnc2)n2nc(-c3cccc(F)c3)cc2n1	none
O=C(COc1ccc(Cl)cc1Cl)NCCCCO	none
C(=N\Nc1cccc2cccnc12)/c1ccccn1	none
NCc1ccc(C(=O)NC(c2ccc(Cl)cc2)c2nc3ccc(-c4cn[nH]c4)cc3c(=O)[nH]2)cc1 (configuration not stated)	none
O=C(NCCNC(=O)c1ccc(CN2CCc3ccccc3C2)cc1)c1ccc(CN2CCc3ccccc3C2)cc1	none
COc1ccc(NC(=O)c2cc(-c3ccccc3O)no2)cc1OC	GPR151 ag 5.5 | GPR151 confirm inactive | GPR119 ag inactive
CC1CCCC(C)N1c1nnc(NC(=O)c2csc3c2CCCC3)s1 (configuration not stated)	GPR151 ag 5.8 | GPR151 confirm inactive | GPR119 ag inactive
CNc1cc(N2CCN(S(=O)(=O)c3ccc4c(c3)CCCC4)CC2)ccc1[N+](=O)[O-]	GPR151 ag 13 | GPR151 confirm inactive | GPR119 ag inactive
c1cncc(-c2cc(NC3CC3)nc(-c3ccncc3)n2)c1	none
Cn1c(=O)[nH]c(=O)c2c1nc(NCCCN1CCOCC1)n2CCO	GPR151 ag 10.1 | GPR151 confirm inactive | GPR119 ag inactive
Nc1c(-c2ccc(O)cc2)nc2cnccn12	none
Cc1cc(C)nc(/N=C(\N)Nc2ccccc2)n1	none
Cc1cccc(NC(=O)NCC(c2ccc3c(c2)CCN3C)N2CCN(C)CC2)c1 (configuration not stated)	GPR151 ag 5.0 | GPR151 confirm inactive | GPR119 ag inactive
Cc1ccc2onc(CNC(=O)N3CCCC(C)C3)c2c1 (configuration not stated)	GPR151 ag 6.9 | GPR151 confirm inactive | GPR119 ag inactive
COc1ccc(CCNc2nc(N3CCN(c4ccccn4)CC3)nc3c2ncn3-c2ccsc2)cc1	none
Cc1ccc(-c2nn(-c3ccccc3)cc2C2CC(c3ccc(F)cc3)=NN2c2ccccc2)o1 (configuration not stated)	none
Cc1c(CCO)sc[n+]1CC(=O)OC1CC(C)CCC1C(C)C (configuration not stated)	GPR151 ag 5.4 | GPR151 confirm inactive | GPR119 ag inactive
O=C(Nn1c(=S)[nH]c2ccccc2c1=O)c1ccccc1	none
COc1cc([C@@H]2c3cc4c(cc3C(OC3O[C@@H]5COC(C)O[C@H]5[C@H](O)[C@H]3O)C3COC(=O)[C@@H]32)OCO4)cc(OC)c1O (some centres not stated)	none
CCOC(CCn1c(SC(CC)C(=O)NCc2cccnc2)nc2ccccc2c1=O)OCC (configuration not stated)	GPR151 ag 7.0 | GPR151 confirm inactive | GPR119 ag inactive
FC(F)(F)c1cccc(CNc2nc(Nc3ccccc3)nc3c2ncn3-c2ccsc2)c1	none
Cc1ccc2c(c1)C(=C(C#N)C#N)C=C(c1cccs1)O2	GPR151 ag 5.3 | GPR151 confirm inactive | GPR119 ag inactive
CCC(C)c1ccc(NC(=S)NN2CCOCC2)cc1 (configuration not stated)	GPR151 ag 23 | GPR151 confirm inactive | GPR119 ag inactive
COc1ccccc1NC(=O)[C@H]1O[C@@H]2OC(C)(C)O[C@@H]2[C@H]2OC(C)(C)O[C@H]21	GPR151 ag 6.9 | GPR151 confirm inactive | GPR119 ag inactive
COc1cc([N+](=O)[O-])ccc1-c1ccc(C(=O)Nc2ccc(Br)cn2)o1	GPR151 ag 7.1 | GPR151 confirm inactive | GPR119 ag inactive
Cc1ccc(OCCn2cncn2)c([N+](=O)[O-])c1	none
COc1cc(Nc2nc(NCCN3CCOCC3)c3ncn(CCN4CCCC4=O)c3n2)cc(OC)c1OC	GPR151 ag 5.7 | GPR151 confirm inactive | GPR119 ag inactive
COCCCNCCCCOc1ccc(Cl)c(Cl)c1	none
COc1ccc(CC(=O)Nc2ncc3ccc(-c4cn[nH]c4)cc3c2C#N)cc1	none
COc1cc2c(N3C(=O)CCC3=O)c3c(=O)oc(C)cn3c2cc1OC	GPR151 ag 9.1 | GPR151 confirm inactive | GPR119 ag inactive
Cc1cc(NS(=O)(=O)c2c[nH]c3ccc([N+](=O)[O-])cc23)ccc1Br	none
Cc1nnc(SCC(=O)Nc2nc3c(s2)CC(C)CC3)s1 (configuration not stated)	none
O=C(N/N=C/c1ccc(-c2ccc(Br)cc2)o1)c1ccccn1	none
COC(=O)c1c(NC(=O)c2sc3ccccc3c2Cl)sc2c1CCC(C(C)(C)C)C2 (configuration not stated)	none
O=C1NCN(c2ccccc2)C12CCN(CCCC(c1ccc(F)cc1)c1ccc(F)cc1)CC2	GPR151 ag 7.2! | GPR151 confirm inactive | GPR119 ag inactive
O=C(Nc1cccc(Cl)c1)c1ccc(F)c(S(=O)(=O)N2CCc3ccccc3C2)c1	GPR151 ag 5.4 | GPR151 confirm inactive | GPR119 ag inactive
COc1ccc(NC(=O)Nc2c3c(nn2C(C)(C)C)CSC3)cc1	GPR151 ag 5.5 | GPR151 confirm inactive | GPR119 ag inactive
O=S(=O)(CCOc1ccccc1)N1CCN(c2ccccc2F)CC1	none
O=C(c1ccc(Cl)c(Cl)c1)N1CCN(c2ccc([N+](=O)[O-])c(N3CCCCC3)c2)CC1	none
O=C(Nc1ccc2oc(-c3ccc(Br)cc3)nc2c1)c1cc([N+](=O)[O-])ccc1Cl	GPR151 ag 6.6 | GPR151 confirm inactive | GPR119 ag inactive
CC1(C)CC(=O)C2=C(C1)OC1=C(C(=O)CC(C)(C)C1)C2C=C(Cl)Cl	GPR151 ag 6.6 | GPR151 confirm inactive | GPR119 ag inactive
O=C(N/N=C/c1ccncc1)C1CC1(c1ccccc1)c1ccccc1 (configuration not stated)	GPR151 ag 5.9 | GPR151 confirm inactive | GPR119 ag inactive
CCN(CC)c1ccc(NC(=O)C2CC3CCCN3C23C(=O)Nc2ccccc23)c(C)c1 (configuration not stated)	GPR151 ag 5.4 | GPR151 confirm inactive | GPR119 ag inactive
O=C(c1cc(-c2ccccc2)nc2ccccc12)N1CCN(c2ccccc2)CC1	none
Cc1ccccc1-c1cnnc(NCC2COCCO2)n1 (configuration not stated)	GPR151 ag 7.4 | GPR151 confirm inactive | GPR119 ag inactive
CCN(CC)c1ccc(/C=C2/C(=O)NC(=O)N(Cc3ccc(F)cc3)C2=O)cc1	GPR151 ag 11 | GPR151 confirm inactive | GPR119 ag inactive
CCCn1c2ccccc2c2nnc(SCC(=O)N3CCCc4ccccc43)nc21	none
CC(C)(C)c1ccc(OCCON2C(=O)CCC2=O)c(Cl)c1	none
CCc1c(C)sc2ncn(C3CCN(C(=O)C4CCCC4)CC3)c(=O)c12	none
Cc1cc(C)cc(C(=O)Nc2ccc([N+](=O)[O-])cc2C)c1	GPR151 ag 8.9 | GPR151 confirm inactive | GPR119 ag inactive
COc1ccccc1NC(=O)CSc1nc2cc3c(cc2cc1C#N)OCO3	none
C/C(=N\NC(=S)NCc1ccco1)c1cccc([N+](=O)[O-])c1	GPR151 ag 5.0 | GPR151 confirm inactive | GPR119 ag inactive
Cc1ccc(NC(=O)c2cnccn2)c(Br)c1	GPR151 ag 6.4 | GPR151 confirm inactive | GPR119 ag inactive
CCCc1ccc(S(=O)(=O)Nc2ccc3c(c2)CC(=O)N3C)cc1	GPR151 ag 4.9 | GPR151 confirm inactive | GPR119 ag inactive
O=C(c1cc(-c2ccc(Cl)cc2)nc2ccccc12)N1CCOCC1	none
O=C(CN1CCN(Cc2ccccc2)C1=O)NCc1ccc(Cl)cc1	GPR151 ag 13 | GPR151 confirm inactive | GPR119 ag inactive

Bioassay records deposited in PubChem BioAssay by The Scripps Research Institute Molecular Screening Center.
